From PubChem
KB-3-1 tox = qHTS assay for MDR1-selective chemotherapeutics: Primary screen using the parental adenocarcinoma cell KB-3-1 | KB-3-1 viability, CellTiter-Glo ATP luminescence, 72 h | Potency, µM (highest dose often 46.1 µM), actives largely listed as cytotoxic | 1.4% of 400,000 active | AID 1347075, 2019; further: on the % scale 0 is the no-effect control and ±100 the full control effect; nearly all actives have a fitted effect of over 60% in size
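Using CellTiter-Glo luminescence, growth of non-resistant KB-3-1 adenocarcinoma cells is assessed 72 h after pin-tool compound addition at 37 °C. Normalized responses across the concentration series yield fitted curves.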
SW480 rerep = A quantitative high throughput screen for small molecules that induce DNA re-replication in SW480 colon adenocarcinoma cells; SW480 DNA re-replication, Hoechst DNA content imaging, 48 h; Potency, µM (top dose mostly 46.1 µM), without a hit: top-dose re-replication activation, most hits filed as activators; 1.8% of 340,000 active; further: % of control where 0% means no effect; nearly all actives have a fitted effect of over 55% in size
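Hoechst fluorescence of nuclei (405 nm excitation, 500-530 nm emission) measured by plate-scanning imager after 48 hr compound exposure at 37 C; re-replication scored as increased number of nuclei with elevated intensity.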
PTAP TSG101 blk = qHTS Assay for Iinhibitors of HIV-1 Budding by Blocking the Interaction of PTAP/TSG101; Tumor susceptibility gene 101 protein (Homo sapiens), Q99816; Fluorescence polarization, FITC-PTAP peptide / Tsg101 binding; Potency, µM (doses to about 115 µM), inactives show top-dose activity change, negative = inhibition, usual class: inhibitors; 340,000 tested, under 10 active; AID 493005, 2010; active means well fitted inhibition curve with a large enough effect in the main read-out, with a control signal flat, not every such curve was filed as active; inconclusive means small, poorly fitted or top-dose-only effect, or effect the other way, or a change in a side signal; inactive means no such curve, though single readings can be large or run the other way; further: % of control where 0% means no effect
Target sequence (Q99816 whole entry, looked up): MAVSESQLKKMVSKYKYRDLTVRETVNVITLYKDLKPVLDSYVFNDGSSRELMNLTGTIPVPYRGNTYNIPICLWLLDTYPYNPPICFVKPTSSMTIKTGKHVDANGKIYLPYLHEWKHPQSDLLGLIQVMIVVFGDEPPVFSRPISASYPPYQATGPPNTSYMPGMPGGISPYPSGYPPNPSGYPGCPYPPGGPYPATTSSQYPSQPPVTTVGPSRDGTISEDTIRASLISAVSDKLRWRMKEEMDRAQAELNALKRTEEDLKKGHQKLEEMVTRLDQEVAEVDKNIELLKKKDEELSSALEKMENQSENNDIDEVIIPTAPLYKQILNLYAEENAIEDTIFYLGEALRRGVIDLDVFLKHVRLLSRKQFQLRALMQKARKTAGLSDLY
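Fluorescence anisotropy tracks displacement of a FITC-tagged PTAP peptide (50 nM) from the Tsg101 binding domain (10 uM), following a 20 min room-temperature incubation at pH 7.5.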
RGS4 inhibitor = Inhibitors of Regulator of G Protein Signaling (RGS) 4: qHTS | AID 504845, 2011 | 0.039% of 390,000 active | Transcreener GDP fluorescence polarization, RGS4-accelerated GTP hydrolysis | Regulator of G-protein signaling 4 (Homo sapiens), P49798 | Potency, µM (highest dose often 114 µM), for inactives: at the highest dose activity change, negative = inhibition, actives largely listed as inhibitors; further: on the % scale 0 is the no-effect control and ±100 the full control effect; nearly all actives have a fitted effect of over 75% in size
Target sequence (P49798 whole entry, looked up): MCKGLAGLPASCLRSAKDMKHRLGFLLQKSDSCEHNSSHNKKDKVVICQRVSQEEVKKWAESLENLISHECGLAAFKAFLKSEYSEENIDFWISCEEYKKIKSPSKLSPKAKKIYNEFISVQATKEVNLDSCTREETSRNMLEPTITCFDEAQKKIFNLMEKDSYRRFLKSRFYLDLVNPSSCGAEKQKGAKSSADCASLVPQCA
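MLSMR compounds (23 nl, pin-transferred) preincubated 10 min at room temperature with a 500nM (2x) first reagent, then RGS4 at 900nM (2x) plus Transcreener GDP mix added; fluorescence polarization (620/688 nm) read before and after 90 min at 30 °C.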
MCF10A rereplic = A quantitative high throughput screen for small molecules that induce DNA re-replication in MCF 10a normal breast cells. MCF 10A DNA re-replication, Hoechst nuclear intensity, 48 h. Potency, µM (doses to about 46.1 µM), for inactives: at the top dose activity, positive = re-replication, most hits filed as activators. 2.9% of 350,000 active; further: % of control where 0% means no effect; nearly all actives have a fitted effect of over 50% in size
KB-V1 cytotox = qHTS assay for MDR1-selective chemotherapeutics: Primary screen using the drug-selected MDR subline cells KB-V1 | KB-V1 MDR cells viability, CellTiter-Glo, 72 h | 3.4% of 400,000 active | Potency, µM (series often up to 46.1 µM), most hits filed as cytotoxic | AID 1347076, 2019; further: on the % scale 0 is the no-effect control and ±100 the full control effect; nearly all actives have a fitted effect of over 60% in size
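KB-V1, DMEM (no phenol red) + 10% FBS; cpd pin-transferred, titration series; 72 h, 37 degrees C; CellTiter-Glo, luminescence. Data normalized, curve-fit.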
* marks the source's active call; other numbers are inactive results; i = inactive; ? = inconclusive; . = no result shown; [ ] = dose if it differs, or a comment. A selection: hits, their analogues and other compounds. The true share with any hit is near 6.6%. Unless noted, the call rests on the fitted dose curve; in most records, active means well fitted curve in the direction sought with a large enough effect; inconclusive means small, poorly fitted or top-dose-only effect, or another doubt; inactive means no such curve, though single readings can be large; an effect the other way counts as inactive or inconclusive. Potency means the concentration at half of the fitted maximal effect.

SMILES	KB-3-1 tox	SW480 rerep	PTAP TSG101 blk	RGS4 inhibitor	MCF10A rereplic	KB-V1 cytotox
COc1ccc(O)c(CN2CCN(C/C=C/c3ccccc3)CC2)c1	i	-7.3%	-7.4%	-13.1%	43.0%	14.6µM*
CC(C)C(=O)NNS(=O)(=O)c1ccccc1[N+](=O)[O-]	i	-2.2%	-1.9%	6.2%	-9.4%	?
CC(=O)Oc1cccc(N2C(=O)c3ccc(C(=O)O)cc3C2=O)c1	i	-3.5%	-7.9%	-15.4%	0.8%	i
O=[N+]([O-])/C=C\c1ccc(N2CCOCC2)cc1	?	14.6µM*	-5.1%	-39.0%[56.9 µM]	15.7%	?
COc1ccc(CCNC(=O)CCn2c(=O)c3cccn3c3ccc(F)cc32)cc1OC	.	.	.	0.0%	.	.
O=C(/C=C/c1cccnc1)c1ccccc1O	i	-8.6%	-0.4%	-13.3%	21.2%	i
COc1ccc(/C=N/NC(=O)c2sc3nc(C)cc(C)c3c2N)cc1	i	?	1.6%	-1.3%	5.8µM*	i
CCCNC(=O)Nc1ccc2c(c1)N(C)C(=O)c1ccccc1S2	?	6.0%	-5.1%	15.7%	10.7%	20.6µM*
CCN(CC)S(=O)(=O)c1ccc(N2CCOCC2)c(NC(=O)C23CC4CC(CC(Cl)(C4)C2)C3)c1	i	-26.6%	-3.0%	-5.9%	?	23.1µM*
c1ccc(-c2nc(NCc3cccnc3)c3ccccc3n2)cc1	i	2.9%	-2.1%	4.8%	28.2%	i
CCCN1C(=O)C(O)(C2COC(C)(C)CC2=O)c2ccccc21 (configuration not stated)	i	?	-2.6%	-27.2%	-5.4%	i
C[n+]1ccnc2ccccc21	4.11µM*	.	.	.	.	10.3µM*
CCOc1ccc(C(=O)Nc2cc(-c3cn4cccnc4n3)ccc2C)cc1OCC	.	.	.	0.3%	.	.
CN(C)c1ccc(/C=C2\C=Cc3ccccc32)cc1N	i	.	.	.	.	i
CCN(CC)c1ccc(NC(=O)c2cnc3ccccn3c2=O)c(C)c1	i	3.2%	.	-7.7%	?	3.66µM*
CCOc1cc(C)c(Cl)cc1S(=O)(=O)NCc1ccc2c(c1)OCO2	?	?	-0.9%	24.6%	?	13µM*
Cc1ccc(OCC(=O)N(c2ccccn2)C2CCCCC2)c(C)c1	i	-114.6%	-1.3%	15.6%	5.1%	18.4µM*
CCOC(=O)C(C(=O)OCC)N(Cc1cc(OC)ccc1OC)C(=O)C1CC(CO[Si](C)(C)C(C)(C)C)=CN1C(=O)OC(C)(C)C (configuration not stated)	.	.	.	16.2%	.	.
CCOC(=O)c1ccc(NC(=O)CSc2nc(-c3ccc(F)cc3)cc(C(F)(F)F)c2C#N)cc1	.	.	.	6.8%	.	.
COc1cc(/C=C/C(=O)OCC(=O)N2CC3(C)CC2CC(C)(C)C3)ccc1O (configuration not stated)	i	1.8%	0.0%	-5.5%	?	i
O=C(Nc1nc2cc3c(cc2s1)OCO3)C1=COCCO1	6.51µM*	16.4µM*	0.1%	-4.3%	?	i
COc1ccccc1/C=C/C=N/N1CCN(Cc2ccc(Cl)cc2)CC1	i	2.3%	-4.5%	-46.5%	?	i
COc1ccc(C(=O)NCc2c(C)nn(Cc3ccccc3)c2C)cc1S(=O)(=O)N1CCOCC1	6.51µM*	?	0.3%	11.8%	14.6µM*	i
Cc1ccccc1OCC(=O)NCC(=O)OC(c1ccccc1)c1ccccc1	i	.	.	-18.1%	.	i
Cc1cccc(C(=O)c2cnc3ccccc3c2-c2ccccc2)c1	i	7.4%	-4.8%	0.8%	23.1µM*	?
SMILES	KB-3-1 tox	SW480 rerep	PTAP TSG101 blk	RGS4 inhibitor	MCF10A rereplic	KB-V1 cytotox
CN(C)c1ccc(/C=C2\C=Cc3ccccc32)cc1[N+](=O)[O-]	i	.	.	.	.	i
COc1ccc(-n2c(-c3ccccc3)c[n+]3c2CCC3)cc1	4.11µM*	2.0%	-2.1%	-21.9%	0.2%	i
Brc1ccc2nc(-c3cccs3)c(NCC3CCCO3)n2c1 (configuration not stated)	i	46.0%	-1.3%	-11.6%	20.6µM*	i
COC(=O)[C@]12CCCCC=C1N(CCc1ccc(OC)c(OC)c1)C(=O)[C@H](CC(=O)NCCCCc1ccccc1)C2	i	.	.	.	.	?
O=C(c1ccccc1)c1c2c(cc3sc4ccccc4[n+]13)-c1cccc3cccc-2c13	20.6µM*	7.9%	-14.3%	-39.8%	?	?
Cn1c(NCc2ccccc2)nc2c1c(=O)n(Cc1ccc(Br)cc1)c(=O)n2C	i	-3.3%[9.22 µM]	-3.4%	-6.2%	?	i
Cc1[nH]n2c(=O)cc(-c3ccccc3Cl)nc2c1-c1ccccc1	6.51µM*	.	.	13.2%	.	i
CCNc1nc(NCC)nc(SCCOC(=O)c2ccccc2)n1	i	-4.1%[9.22 µM]	-2.6%	11.0%	-0.6%	i
O=C(NNC1=Nc2ccccc2SC1)c1ccc(Cl)cc1	?	18.4µM*	-1.6%	-15.6%	?	?
CC(=O)Oc1ccc(C(=O)Nc2cccc(NC(=O)c3ccco3)c2)cc1	i	-52.0%	-1.5%	-7.3%	6.51µM*	i
Cc1ccc(S(=O)(=O)N2CCN(CC(=O)Nc3ccc([N+](=O)[O-])cc3)CC2)cc1C	i	-81.0%	-1.8%	6.1%	-13.3%	18.4µM*
O=C(CSc1nc(N2CCCCC2)nc(N2CCCCC2)n1)N1CCN(c2ccccc2)CC1	?	-5.3%	-0.7%	-6.1%	1.9%	16.4µM*
Cc1cccc(NC(=O)c2cc(-c3cccnc3)nc3c(C)cccc23)n1	i	2.2%	0.1%	?	16.4µM*	?
O=C(COc1ccc(F)cc1)c1ccc2c(c1)CCCC2	i	1.1%	0.2%	3.2%	10.3µM*	i
